Screening data as filed in PubChem.
HP1b binding inh: HP1-beta chromodomain-methylated histone interaction inhibition; AlphaScreen HP1-beta / biotin-H3K9me3 peptide binding; Potency, µM (top dose mostly 114 µM), most hits filed as inhibitors; 0.56% of 390,000 active; also: nearly all actives have a fitted effect of over 70% in size
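AlphaScreen: HP1-beta (50 nM) preformed 30 min with biotin-H3(1-18)K9me3 peptide (50 nM) in PBS pH 7.4, 0.01% Tween-20. Compound added for 30 min at RT, then streptavidin donor/nickel chelate acceptor beads (10 ug/mL) for 30 min.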
G9a inh: inhibitors of human histone lysine methyltransferase G9a; 8.8% of 350,000 active; G9a H3K9 monomethylation, AlphaScreen, 2 h; Q96KQ7; Potency, µM (highest dose often 102 µM), hits mostly inhibitors; AID 504332; also: nearly all actives have a fitted effect of over 75% in size
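AlphaScreen read-out: biotin-H3K9 peptide (500 nM) methylation by 20 nM enzyme with 20 uM SAM, 2 h at room temperature after 15 min compound preincubation; anti-monomethyl H3K9 antibody plus donor/acceptor beads, 10 min dark.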
VDR inh: vitamin D3 receptor (human) inhibition. P11473. AID 504847. VDR-SRC2-3 peptide fluorescence polarization, 2 h. 0.93% of 400,000 active. Potency, µM, hits mostly inhibitors
Target sequence (P11473 whole entry, looked up): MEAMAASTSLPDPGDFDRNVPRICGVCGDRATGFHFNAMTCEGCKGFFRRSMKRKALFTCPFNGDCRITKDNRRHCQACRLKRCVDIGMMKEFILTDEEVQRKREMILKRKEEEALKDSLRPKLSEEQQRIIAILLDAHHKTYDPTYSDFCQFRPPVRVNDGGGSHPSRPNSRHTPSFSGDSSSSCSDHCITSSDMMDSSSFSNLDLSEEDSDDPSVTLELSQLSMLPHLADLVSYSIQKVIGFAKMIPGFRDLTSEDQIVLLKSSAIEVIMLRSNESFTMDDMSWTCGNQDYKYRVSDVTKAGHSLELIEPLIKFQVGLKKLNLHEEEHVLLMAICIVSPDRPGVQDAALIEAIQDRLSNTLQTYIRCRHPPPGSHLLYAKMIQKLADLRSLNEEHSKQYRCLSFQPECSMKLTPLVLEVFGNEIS
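Measured by FP: displacement of SRC2-3 coactivator peptide from VDR by library compounds, following a two-hour ambient incubation.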
PLK1 PBD block: inhibitors of human PLK1 polo-box domain binding. P53350. AID 720504. Potency, µM, most hits filed as inhibitors. 2.8% of 360,000 active. Plk1 PBD binding of FITC phosphopeptide, fluorescence polarization; also: series mostly up to about 57 µM; nearly all actives have a fitted effect of over 65% in size
JMJD2A Tudor: JMJD2A Tudor domain (human) inhibition; AlphaScreen JMJD2A-Tudor / H3K4me3 peptide binding; Potency, µM (highest dose often 114 µM), hits mostly inhibitors; 4.4% of 390,000 active; also: nearly all actives have a fitted effect of over 50% in size
BAZ2B inh: blocks human BAZ2B; AlphaScreen BAZ2B-H3K14Ac peptide displacement; Q9UIF8; AID 504333; Potency, µM (titrated, usually from 114 µM), hits mostly inhibitors; 4.4% of 360,000 active; also: nearly all actives have a fitted effect of over 60% in size
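BAZ2B (50 nM) with biotin-H3(5-23)K14Ac peptide (50 nM) in PBS pH 7.4, 0.01% Tween-20, preformed 30 min, then compound 30 min at room temperature; top concentration 110uM. AlphaScreen streptavidin donor/nickel chelate acceptor beads (10 ug/mL final), 20 min dark, signal read.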
Large screens that a line does not name were inactive. Hits are enriched below; roughly 11% of the tested compounds scored in any of these assays. Calls follow the shape of the dose curve; as a rule, active = well fitted curve in the direction sought with a large enough effect; inconclusive = small, poorly fitted or top-dose-only effect, or another doubt; inactive = no such curve, though single readings can be large; an effect the other way counts as inactive or inconclusive.

O=C(Nc1cc(S(=O)(=O)Nc2ccc(Cl)cc2)ccc1O)c1ccc(S(=O)(=O)N2CCCCCC2)cc1	VDR inh inconclusive, PLK1 PBD block 12µM, BAZ2B inh inconclusive
Cc1cc(C)nc(NS(=O)(=O)c2ccc(NC(=O)COc3ccccc3F)cc2)n1	none
CCCSc1nnc(CSc2nc(C)cc(C)n2)n1C	PLK1 PBD block 21.2µM, JMJD2A Tudor 56.2µM
COc1ccc(Nc2nc(NCCN3CCOCC3)nc(Nc3ccc(OC)cc3)n2)cc1	G9a inh inconclusive, JMJD2A Tudor inconclusive, BAZ2B inh 45µM
CCCCN(CCCNC(=O)c1cc(Nc2ccc(OC)cc2OC)nc2ccccc12)Cc1ccccc1	G9a inh 10µM, JMJD2A Tudor inconclusive (no result: PLK1 PBD block, BAZ2B inh)
O=C(O)c1ccc(N2CC3CC(C2)c2cccc(=O)n2C3)c(NC(=S)Nc2ccc(Br)cc2)c1 (stereo unspecified)	G9a inh 32µM, VDR inh inconclusive, PLK1 PBD block 19µM
COC(=O)c1sccc1S(=O)(=O)N(CC(=O)NCc1ccc(F)cc1)c1ccccc1	none (no result: PLK1 PBD block)
COc1cc(C)c(NC(c2ccccc2)c2ccccc2)cc1OC	HP1b binding inh inconclusive, G9a inh 28µM, JMJD2A Tudor 45µM, BAZ2B inh 40µM
Cc1cccc(-n2nc(C)c3c2NC2=C(C(=O)CCC2)C3c2ccccn2)c1 (stereo unspecified)	G9a inh 35µM, JMJD2A Tudor inconclusive
CCN(c1ccccc1)S(=O)(=O)c1ccc(C(=O)Nc2nnc(C3CC3)o2)cc1	BAZ2B inh 79µM
COCCCN1C(=O)C(O)=C(C(C)=O)C1c1cccc(F)c1 (stereo unspecified)	G9a inh 50.1µM, JMJD2A Tudor inconclusive, BAZ2B inh inconclusive
CC(C)CSc1nc2c(c(=O)[nH]c(=O)n2C)n1CCc1ccccc1	none
Cc1ccccc1NC(=O)CC(NCc1cccnc1)C(=O)O (stereo unspecified)	G9a inh inconclusive (no result: PLK1 PBD block)
Cc1nn(C)cc1C(=O)Nc1ccc2c(c1)OCCO2	G9a inh 32µM
CC1CCCN(c2ccc(C(=O)Nc3cccnc3)cc2[N+](=O)[O-])C1 (stereo unspecified)	G9a inh 50µM, BAZ2B inh inconclusive
COc1cccc(CNC(=O)Nc2cccs2)c1	G9a inh 45µM
COc1ccc2c(c1)nc(NCCO)n2C	none
COc1ccc(NC2=NCCC(=O)N2Cc2cccs2)cc1	G9a inh 45µM, BAZ2B inh inconclusive
OC[C@H]1O[C@H](OC[C@H]2O[C@H](OC[C@H]3O[C@H](O[C@]4(CO)O[C@H](CO)[C@@H](O)[C@@H]4O)[C@H](O)[C@@H](O)[C@@H]3O)[C@H](O)[C@@H](O)[C@H]2O)[C@H](O)[C@@H](O)[C@H]1O	none
CCC[C@H]1NC(=O)[C@H](C)N(C)C(=O)C(C)(C)C(=O)C(C)NC(=O)[C@H](Cc2ccc(OC)cc2)N(C)C(=O)[C@H](C(C)C)N(C)C(=O)CNC(=O)[C@H](CC(C)C)N(C)C(=O)CNC(=O)[C@H]([C@@H](C)CC)OC(=O)[C@H]1C (stereo partly specified)	JMJD2A Tudor 22µM (no result: G9a inh, BAZ2B inh)
CC(C)C(=O)N1CCCC1(C)C(=O)NCc1ccc(Cl)cc1 (stereo unspecified)	none (no result: HP1b binding inh, G9a inh, VDR inh, JMJD2A Tudor, BAZ2B inh)
COC(=O)C1=C(C)N(c2ccc(OC)cc2)C(=O)/C1=C\c1cccs1	JMJD2A Tudor inconclusive
Cc1ccc2[nH]c(=O)c3cc(C(=O)N4CCN(c5ccccc5)CC4)sc3c2c1	none (no result: PLK1 PBD block)
Cc1ccc(-n2cccc2/C=C2\C(=N)N3N=C(c4ccco4)SC3=NC2=O)cc1	G9a inh 10µM, PLK1 PBD block 29.9µM, JMJD2A Tudor inconclusive, BAZ2B inh 35.5µM
Cc1c(-c2ccc(F)cc2)nc(N)c(C#N)c1-c1ccco1	G9a inh inconclusive
Cc1cc(C)cc(NC(=O)CSc2cc(C(=O)c3nccn3C)c3ccccc3n2)c1	none
CCc1c(C)sc(NC(=O)c2noc(C)c2[N+](=O)[O-])c1C#N	G9a inh 39.8µM, VDR inh inconclusive, PLK1 PBD block 33.6µM
CCCc1cc(=O)[nH]c(SCC(=O)Nc2sc3c(c2C#N)CCC(C)C3)n1 (stereo unspecified)	G9a inh 50µM, PLK1 PBD block inconclusive, JMJD2A Tudor inconclusive
COc1ccc(-c2nc3sc(CCNC(=O)C(=O)Nc4cccc(NC(C)=O)c4)c(C)n3n2)cc1	none (no result: PLK1 PBD block)
